In PubChem BioAssay AID720519 (National Center for Advancing Translational Sciences (NCATS), 2013):
Inconclusive results are not listed. Calls of active or inactive are those of the source. Calls come from the whole dose curve; as a rule, active = well fitted activation curve with a large enough effect; inconclusive = small, poorly fitted or top-dose-only effect; inactive = flat fitted curve, though single readings scatter.

Assay: qHTS for Inhibitors of Cell Surface uPA Generation: Confirmatory Assay for Cherry-picked Compounds; for inhibition: 0% is about no effect
Settings: cell surface uPA activity generation, qHTS confirmation; series mostly up to 115 µM; inhibition: at the top concentration
Summary of the method: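 RAW 264.7 cells at 4000/well, incubated overnight, then treated with compounds. After 24 h at 37 C, viability was read by ATPlite luminescence. An increase in signal indicates blocked uPA-dependent LF entry.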
Potency is the fitted concentration of half-maximal effect.

Row | SMILES | inhibition | Potency
1 | COc1cc(SC)ccc1C(=O)OCc1nc2ccsc2c(=O)[nH]1 | 0.565% (inactive) | –
2 | Cc1nc(SCc2nc3ccccc3[nH]2)c2oc3cc([N+](=O)[O-])ccc3c2n1 | -3.44% (inactive) | –
3 | CCOc1ccc(C2(C)CC(=O)N(C)C2=O)cc1 (centres undefined) | -2.12% (inactive) | –
4 | CN(C)c1cccc(C(=O)N(C)C2CCCN(Cc3ccccc3F)C2)c1 (centres undefined) | – | 20.7 µM (active)
5 | Cc1oc(-c2ccccc2F)nc1CS(=O)(=O)CC(=O)NC1CCCC(C)C1C (centres undefined) | -0.805% (inactive) | –
6 | COc1cc(/C=N/NC(=O)Cc2csc(C)n2)ccc1OCC(C)C | -0.993% (inactive) | –
7 | O=C(CN1CCN(Cc2ccc(Cl)cc2)C1=O)NCc1cccs1 | -1.61% (inactive) | –
8 | CCOC(=O)c1c(NC(=S)NC)sc2c1CCCC2 | -1.04% (inactive) | –
9 | O=C(CNC(=O)c1ccc(Br)o1)NNC(=O)c1ccccc1 | -1.22% (inactive) | –
10 | CC1CCCCN1C(=O)CSc1nc2ncccc2[nH]1 (centres undefined) | -2.7% (inactive) | –
11 | CC(C)(C)NC(=O)C(c1cccs1)N(C(=O)c1csnn1)c1ccccc1F (centres undefined) | -1.14% (inactive) | –
12 | O=C1NCCN1C(=O)N(c1ccccc1)c1ccccc1 | -0.467% (inactive) | –
13 | Cc1ccc(NC2CCCN(C(=O)Cc3nonc3C)C2)cc1C (centres undefined) | -0.6% (inactive) | –
14 | Cc1ccc(CN2CCN(Cc3cc4ccccc4o3)CC2CCO)cc1 (centres undefined) | -0.556% (inactive) | –
15 | CCOC(=O)C1CCCN(CC(=O)Nc2ccc(C(=O)Nc3ccccc3OC)cc2)C1 (centres undefined) | 1.94% (inactive) | –
16 | COc1ccccc1NC(=O)Cn1nnc(-c2ccccc2NC(=O)c2cc3ccccc3oc2=O)n1 | -2.06% (inactive) | –
17 | C[C@@H](C(=O)Nc1ccc2ccccc2c1)[C@@H]1C[C@@]1(C)[C@@H](NC(=O)c1cccnc1)c1ccccc1 | -3.26% (inactive) | –
18 | Cc1cc(C)n2nc(CNS(=O)(=O)c3ccc(F)c(C)c3)nc2n1 | -1.56% (inactive) | –
19 | COc1cc(CCC(=O)OCC(=O)NCc2ccccc2)cc(OC)c1OC | 0.19% (inactive) | –
20 | Cc1ccc(C(=O)NNC(=O)CNc2cccc(Cl)c2)cc1 | -2.22% (inactive) | –

Row | SMILES | inhibition | Potency
21 | COc1ccccc1CNC(=O)CCn1c(=O)oc2ccccc21 | -1.34% (inactive) | –
22 | O=C(N/N=C/c1cccs1)c1ccco1 | -2.33% (inactive) | –
23 | O=C(NCCc1ccccc1)C1CCC(=O)N(Cc2cccc(C(F)(F)F)c2)C1 (centres undefined) | -2.36% (inactive) | –
24 | COCCN(C(=O)c1ccc(OC2CCN(S(=O)(=O)N(C)C)CC2)cc1)C(C)C | 0.226% (inactive) | –
25 | Cc1cc(C)n(C(=O)c2cccc([N+](=O)[O-])c2)n1 | -3.17% (inactive) | –
26 | Cc1ccc(C(=O)COc2cc(O)c3c(=O)cc(-c4ccccc4)oc3c2)cc1 | -1.83% (inactive) | –
27 | C[n+]1c2cc(N)ccc2cc2ccc(N)cc21 | -3.52% (inactive) | –
28 | Fc1ccc(N2CCN(c3nc(CN4CCOCC4)nc4scc(-c5ccccc5)c34)CC2)cc1 | -2.29% (inactive) | –
29 | COc1ccccc1NS(=O)(=O)c1cc(NC(=O)CCc2nc3ccccc3c(=O)[nH]2)ccc1C | -1.6% (inactive) | –
30 | O=C(NNC(=O)c1cccnc1)c1ccncc1 | -1.17% (inactive) | –
31 | Cc1cc(C)cc(NC(=O)COC(=O)CCn2c(C)csc2=O)c1 | -1.09% (inactive) | –
32 | COC(=O)CCNS(=O)(=O)c1ccc2nsnc2c1 | -0.28% (inactive) | –
33 | [N-]=[N+]=NC1C[C@H](n2ccc(=O)[nH]c2=O)O[C@@H]1CO (some centres undefined) | -2.21% (inactive) | –
34 | CC(=O)c1ccc(NC(=O)Nc2ccc(Br)cc2C)cc1 | 1.84% (inactive) | –
35 | COc1ccc(C)cc1NC(=O)NNC(=O)C1CCC(C(C)(C)C)CC1 (centres undefined) | -3.28% (inactive) | –
36 | C=CC[n+]1c(/C=C/c2ccc(OC(C)=O)c(OC)c2)ccc2ccccc21 | -3.82% (inactive) | –
37 | O=C(Nn1cnnc1)c1ccc(Cl)c(Cl)c1 | -0.701% (inactive) | –
38 | C=CCc1cc(S(=O)(=O)c2ccc(O)c(CC=C)c2)ccc1O | 3.72% (inactive) | –
39 | COc1ccc2c(ccn2S(=O)(=O)c2ccccc2)c1 | -3.74% (inactive) | –
